# PubChem BioAssay (NCATS)
# Inconclusive results are not listed. Entries that show only a call come without a potency. Unmarked numbers belong to inactive results. Calls of active or inactive are those of the source. Calls follow the shape of the dose curve; as a rule, active = well fitted inhibition curve with a large enough effect; inconclusive = small, poorly fitted or top-dose-only effect; inactive = flat fitted curve, though single readings scatter.
# What was measured:
# CRL-7250 = normal cell line; test: Cytotoxic Profiling of Annotated Libraries Using Quantitative High-Throughput Screening (AID 1296008); details: Five cell lines viability, CellTiter-Glo ATP luminescence, 48-72 h; max response: hits give low values; also: potency is read from the fitted curve at half-maximal effect
# How it was run: (§1)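 Compounds were pin-transferred onto cells and incubated 48 or 72 hr at 37 degree Celsius, 95% humidity. CellTiter-Glo was added, plates sat 10 min at room temperature, then ATP-coupled luminescence was imaged as the viability read-out.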
# HaCat [1] = test: as above; details: Five cell lines viability, CellTiter-Glo ATP luminescence, 48-72 h; max response: hits give low values
# How it was run: as §1
# KB-3-1 = test: as above; details: Five cell lines viability, CellTiter-Glo ATP luminescence, 48-72 h; max response: hits give low values
# How it was run: as §1
# NIH3T3 = test: as above; details: Five cell lines viability, CellTiter-Glo ATP luminescence, 48-72 h; max response: hits give low values
# How it was run: as §1
# MCC-13 = test: qHTS assay to identify novel small-molecules to repurpose for Merkel cell carcinoma treatment (AID 1296009); details: MCC and control cell lines, CellTiter-Glo viability, 72 h; series mostly up to 46 µM
# How it was run: (§2)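 Viability readout: ATP luminescence (CellTiter-Glo) after 72 hr drug exposure at 37 degree celsius. Dose-response format was 8 points for NPC and 11 points for MIPE; data normalized to in-plate controls.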
# MCC-26 = test: as above; details: MCC and control cell lines, CellTiter-Glo viability, 72 h; series mostly up to 46 µM
# How it was run: as §2
# HEK293 = test: Cytotoxic Profiling of Annotated Libraries Using Quantitative High-Throughput Screening (AID 1296008); details: Five cell lines viability, CellTiter-Glo ATP luminescence, 48-72 h; max response: hits give low values; also: potency is read from the fitted curve at half-maximal effect
# How it was run: as §1
# HACAT [2] = test: qHTS assay to identify novel small-molecules to repurpose for Merkel cell carcinoma treatment (AID 1296009); details: MCC and control cell lines, CellTiter-Glo viability, 72 h; at 44.8 µM (top of the series) unless noted
# How it was run: as §2
# W2 = test: qHTS profiling for inhibitors of Plasmodium falciparum proliferation (AID 504749); also: potency is read from the fitted curve at half-maximal effect; details: P. falciparum in erythrocytes, SYBR Green DNA, 72 h; series mostly up to 28.7 µM
# How it was run: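 Quantitative HTS: compounds pinned into medium, infected erythrocytes added (0.3% parasitemia, 2.5% hematocrit), 72 h culture at 37 C under 5% CO2. Saponin/Triton lysis with SYBR Green I, overnight RT, then fluorescence read.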
# HEK293T = test: qHTS assay to identify novel small-molecules to repurpose for Merkel cell carcinoma treatment (AID 1296009); details: MCC and control cell lines, CellTiter-Glo viability, 72 h; at 44.8 µM (top of the series) unless noted
# How it was run: as §2
# Also: nearly all actives have a fitted effect of over 60% in size.
smiles,measurement,setting,value
COc1ccc(C(Cl)=C(c2ccc(OC)cc2)c2ccc(OC)cc2)cc1,outcome,CRL-7250,inactive
same,max response,HaCat [1],-3.14%
same,max response,KB-3-1,9.01%
same,max response,NIH3T3,-2.4%
same,Potency,MCC-13,inactive
same,Potency,MCC-26,inactive
N#C/C(=C1\SCC(c2ccccc2Cl)S1)n1ccnc1 (stereo not drawn),max response,HEK293,-7.28%
same,outcome,HaCat [1],inactive
same,max response,KB-3-1,0.837%
same,max response,NIH3T3,-9.88%
same,outcome,HACAT [2],inactive
same,Potency,MCC-13,inactive
same,Potency,MCC-26,inactive
Cc1cccc(C)c1NC(=O)CN1CCCC1,max response,HEK293,0.0979%
same,outcome,HaCat [1],inactive
same,max response,KB-3-1,8.28%
same,max response,NIH3T3,1.81%
same,outcome,HACAT [2],inactive
same,Potency,MCC-13,inactive
same,Potency,MCC-26,inactive
CO[C@]12C[C@@H](COC(=O)c3cncc(Br)c3)CN(C)[C@@H]1Cc1cn(C)c3cccc2c13,Potency,W2,6.75 µM (active)
same,max response,HEK293,-26.4%
same,outcome,HaCat [1],inactive
same,max response,KB-3-1,9.31%
same,max response,NIH3T3,0.842%
same,outcome,HACAT [2],inactive
same,Potency,MCC-13,inactive
same,Potency,MCC-26,inactive
CC(C)=CCOc1ccc(/C=C/C(=O)c2ccc(OCC=C(C)C)cc2OCC(=O)O)cc1,max response,CRL-7250,-15.2%
same,outcome,HaCat [1],inactive
same,outcome,NIH3T3,inactive
same,outcome,HACAT [2],inactive
same,Potency,MCC-13,inactive
COc1cc(C(=O)NCc2ccc(OCCN(C)C)cc2)cc(OC)c1OC,Potency,W2,inactive
same,max response,CRL-7250,-8.61%
same,max response,HaCat [1],4.17%
same,max response,KB-3-1,-11.1%
same,max response,NIH3T3,-0.23%
same,Potency,MCC-13,inactive
same,Potency,MCC-26,inactive
O=C(Nc1cccc(C2=NCCN2)c1)Nc1cccc(C2=NCCN2)c1,Potency,W2,1.69 µM (active)
same,outcome,CRL-7250,inactive
same,max response,HaCat [1],-0.992%
same,max response,KB-3-1,-7.99%
same,max response,NIH3T3,1.41%
same,Potency,MCC-13,inactive
same,Potency,MCC-26,inactive
CC(C)(Cc1c[nH]c2ccccc12)NCC(O)COc1ccccc1C#N (stereo not drawn),Potency,W2,3.79 µM (active)
same,max response,CRL-7250,-4.9%
same,max response,HaCat [1],-15.6%
same,max response,KB-3-1,19.5%
same,max response,NIH3T3,-8.73%
same,Potency,MCC-13,inactive
same,Potency,MCC-26,inactive
COc1cc(C(=O)N2CCCCCCC2)cc(OC)c1OC,Potency,W2,inactive
same,max response,HEK293,0.115%
same,outcome,HaCat [1],inactive
same,max response,KB-3-1,-4.88%
same,max response,NIH3T3,2.92%
same,outcome,HACAT [2],inactive
same,Potency,MCC-13,inactive
same,Potency,MCC-26,inactive
CCC1Nc2cc(Cl)c(S(N)(=O)=O)cc2S(=O)(=O)N1 (stereo not drawn),Potency,W2,inactive
same,outcome,HEK293,inactive
same,max response,HaCat [1],3.1%
same,max response,KB-3-1,-3.7%
same,max response,NIH3T3,3.7%
same,outcome,HEK293T,inactive
same,Potency,MCC-13,inactive
same,Potency,MCC-26,inactive
CC(C)CCCC(C)N (stereo not drawn),Potency,W2,inactive
same,Potency,CRL-7250,33.5 µM (active)
same,max response,HaCat [1],-0.769%
same,max response,KB-3-1,22%
same,outcome,NIH3T3,inactive
same,Potency,MCC-13,inactive
same,Potency,MCC-26,inactive
CC(C)(C)NC[C@H](O)COc1cccc2c1CCCC2=O,max response,CRL-7250,-0.218%
same,max response,HaCat [1],-26.5%
same,max response,KB-3-1,-2.09%
same,max response,NIH3T3,-0.923%
same,Potency,MCC-13,inactive
same,Potency,MCC-26,inactive
CC1CCc2c(N3CCC(O)CC3)c(F)cc3c(=O)c(C(=O)O)cn1c23 (stereo not drawn),max response,CRL-7250,-8.92%
same,max response,HaCat [1],-5.2%
same,max response,KB-3-1,15%
same,max response,NIH3T3,-20%
same,Potency,MCC-13,inactive
same,Potency,MCC-26,inactive
CCOC(=O)C(C#N)=C(c1ccccc1)c1ccccc1,Potency,W2,inactive
same,max response,CRL-7250,-5.66%
same,max response,HaCat [1],-20.2%
same,max response,NIH3T3,3.96%
same,Potency,MCC-13,inactive
same,Potency,MCC-26,inactive
CCc1ccc(C(=O)C(C)CN2CCCCC2)cc1 (stereo not drawn),max response,HEK293,-19.7%
same,outcome,HaCat [1],inactive
same,max response,KB-3-1,-1.02%
same,max response,NIH3T3,-2.26%
same,outcome,HACAT [2],inactive
same,Potency,MCC-13,inactive
same,Potency,MCC-26,inactive
CC(C)(C)CC(C)(C)c1ccc(O)c(-n2nc3ccccc3n2)c1,Potency,W2,6.01 µM (active)
same,max response,HEK293,-0.0454%
same,outcome,HaCat [1],inactive
same,max response,KB-3-1,2.75%
same,max response,NIH3T3,3.67%
same,outcome,HACAT [2],inactive
same,Potency,MCC-13,inactive
same,Potency,MCC-26,inactive
c1ccc(-c2nc[nH]c2-c2ccccc2)cc1,Potency,W2,inactive
same,max response,CRL-7250,-18.7%
same,max response,HaCat [1],-29.5%
same,max response,KB-3-1,23.6%
same,max response,NIH3T3,-7.14%
same,Potency,MCC-13,inactive
same,Potency,MCC-26,inactive
O=C1OC(CN2CCOCC2)CN1/N=C/c1ccc([N+](=O)[O-])o1 (stereo not drawn),outcome,CRL-7250,inactive
same,max response,HaCat [1],2.11%
same,max response,KB-3-1,2.54%
same,max response,NIH3T3,-5.18%
same,Potency,MCC-13,inactive
same,Potency,MCC-26,inactive
FC(F)(F)C(F)(F)C(F)(F)C(F)(F)C(F)(F)C(F)(F)C(F)(F)C(F)(F)Br,Potency,W2,inactive
same,max response,HEK293,0.523%
same,outcome,HaCat [1],inactive
same,max response,KB-3-1,13.3%
same,max response,NIH3T3,-4.33%
same,outcome,HACAT [2],inactive
same,Potency,MCC-13,inactive
same,Potency,MCC-26,inactive
O=C(Nc1ccccc1)OCC(CN1CCCCC1)OC(=O)Nc1ccccc1 (stereo not drawn),max response,CRL-7250,-24%
same,outcome,HaCat [1],inactive
same,max response,NIH3T3,-10.2%
same,outcome,HACAT [2],inactive
same,Potency,MCC-13,inactive
CCOC(=O)[C@H](CCc1ccccc1)N[C@@H](C)C(=O)N1[C@H](C(=O)O)C[C@@H]2CCC[C@@H]21,max response,HEK293,1.35%
same,outcome,HaCat [1],inactive
same,max response,KB-3-1,3.06%
same,max response,NIH3T3,0.794%
same,outcome,HACAT [2],inactive
same,Potency,MCC-13,inactive
same,Potency,MCC-26,inactive
